# Experimental data as given in ChEMBL document CHEMBL5308504, “Tm Shift (DSF) assay results for EUbOPEN Chemogenomics Library” (2023).
# “And” between values parts separate entries of the source, which are not always exact repeats. Equal entries are not always repeated.
# Target: Bromodomain-containing protein 4 (Homo sapiens) (UniProt O60885)
# Details: Compound concentration 20.0 uM, Protein concentration 2.0 uM, Result type QC Liability
row,Structure (SMILES),ΔTm
1,COc1cc(C(=O)NCCOCCOCCOCC(=O)N[C@H](C(=O)N2C[C@H](O)C[C@H]2C(=O)NCc2ccc(-c3scnc3C)cc2)C(C)(C)C)ccc1Nc1ncc(C(F)(F)F)c(Oc2cccc3c2C(=O)CC3)n1,-0.02 °C
2,Cc1nc(Nc2cnn(C3CCNCC3)c2)nc2c1N(C)C(=O)c1cc3ccccc3cc1N2C,-2.15 °C
3,CSc1nc2c(c(=O)n(C)c(=O)n2C)n1C,-3.81 °C
4,CCOC(=O)CS(=O)(=O)c1ccc([C@@H](CO)NC(=O)c2cc3c(Cl)c(Cl)c(C)cc3n2C)cc1,-3.35 °C
5,CC(C)(O)CNC(=O)N1C(=O)N(c2cccc(C(F)(F)F)c2)C2=C(C(=O)CC2)[C@@H]1c1ccc(C#N)cc1,-0.6 °C
6,Cc1cc(OC2CCS(=O)(=O)CC2)cc(C)c1-c1cccc(COc2ccc(CCC(=O)O)c(F)c2)c1,-5.08 °C
7,CC(C)(O)c1cn(-c2ccc(-c3cccc(S(C)(=O)=O)c3)cc2)c(C(C)(C)c2ccccc2Cl)n1,-4.36 °C
8,CSc1ccc(C[C@@H](C)C(=O)O)cc1Nc1nc(N2CC[C@H](N(C)C)C2)cc(C(F)F)c1C#N,0.52 °C
9,C[C@H]1CN(C2COC2)CCN1c1ccc(Nc2cc(-c3ccnc(N4CCn5c(cc6c5CC(C)(C)C6)C4=O)c3CO)cn(C)c2=O)nc1,-1.88 °C
10,Cc1cc2c(-c3ccco3)cnc(N[C@H]3CCN(C)C[C@@H]3C(=O)NC3CCCCC3)c2[nH]c1=O,3.29 °C
11,N[C@@H]1CCCN(c2c(/C=C3\SC(=O)NC3=O)cccc2-c2ccccc2)C1,-2.91 °C
12,Cc1c(N2CCCC2)nc2ccc(Br)cc2c1C(=O)NC[C@H](CCC(=O)O)c1ccccc1Cl,-0.88 °C and -3.16 °C
13,O=C1COc2cc(C(=O)N(Cc3ccc(C(=O)Nc4ccncn4)cc3)C3CC3)ccc2N1,0.06 °C
14,O=C(Nc1cccc(Nc2nccc(Nc3cccc(C(F)(F)F)c3)n2)c1)C1CC1,1.77 °C
15,Nc1ncc2c(n1)-c1c([nH]c3ccc(C4CC4)cc13)CCCC2,-1.04 °C
16,Cc1sc(C(=O)c2cncnc2N[C@@H]2C[C@H](COS(N)(=O)=O)[C@@H](O)C2)cc1[C@@H]1NCCc2ccc(Cl)cc21,-4.45 °C
17,CC(C)C[C@H](NC(=O)[C@@H](O)[C@H](N)Cc1ccccc1)C(=O)O,-0.66 °C
18,CC(C)S(=O)(=O)c1ccccc1Nc1nc(N[C@@H]2CCCN(CCCCCCCNC(=O)COc3cccc4c3C(=O)N(C3CCC(=O)NC3=O)C4=O)C2)ncc1Cl (stereo partly specified),1.89 °C

row,Structure (SMILES),ΔTm
1,COC(=O)c1sccc1S(=O)(=O)Nc1ccc(Nc2ccccc2)cc1OC,-3.85 °C
2,C=C(F)C(=O)N1CCN(c2nc(OC[C@@H]3CCCN3C)nc3c2CCN(c2cccc4cccc(Cl)c24)C3)C[C@@H]1CC#N,0.05 °C
3,C[C@]12CC[C@@H]3c4ccc(O)cc4CC[C@H]3[C@@H]1C[C@H]1OC(=O)C[C@]12O,-11.6 °C
4,CN(C)C(=O)Cn1cc(-c2ccc(-c3cncc4ccccc34)cc2)cn1,-2.19 °C
5,CC(C)Oc1ccc(Cc2ccc(NC3=NCCN3)cc2)cc1,-1.86 °C
6,Cc1cc(Cn2c(N3CC4(CNC4)C3)nc3cc(Cl)cc(N4CCN(C)CC4)c32)cc(C)c1F,-0.27 °C
7,CN1CCC(F)(Cn2cnc(-c3ccc(F)cn3)c2-c2ccnc3[nH]ccc23)CC1,-2.6 °C
8,CNC(=O)c1cccc(-c2ccc3c(N4CCOC[C@@H]4C)nc(N4CCOC[C@@H]4C)nc3n2)c1,-1.42 °C
9,Cn1ccc(Cn2cnc(-c3ccc(F)cc3)c2-c2ccnc3[nH]ccc23)n1,-1.68 °C
10,O=C(O)Cc1ccc(CCNS(=O)(=O)c2ccc(Cl)cc2)cc1,-1.74 °C
11,CC(C)(C)C(=O)NCc1ccc(Cl)c(C(=O)Nc2ncc[nH]2)c1,-0.82 °C
12,CCS(=O)(=O)c1cc2cc(C[C@](O)(CC(C)(C)c3ccc(F)cc3C(N)=O)C(F)(F)F)[nH]c2cn1,-2.16 °C
13,COc1ccccc1-c1cc(Nc2cccc(CS(N)(=O)=O)c2)ncn1,-0.36 °C
14,COc1cc(O)c(C(CC(=O)N2C[C@H](C)C[C@H](C)C2)c2ccc3c(c2)OCO3)c(OC)c1 (stereo partly specified),0.54 °C
15,CN(C)C(=O)c1cc2cnc(Nc3ccc(N4CCN(CCCCNC(=O)COc5cccc6c5C(=O)N(C5CCC(=O)NC5=O)C6=O)CC4)cn3)nc2n1C1CCCC1 (stereo unspecified),-0.39 °C
16,Cc1ccc(NS(=O)(=O)c2ccc3c(c2)C2C=CCC2C(c2ccc(C(=O)O)cc2)N3)cc1C (stereo unspecified),-2.09 °C
17,CCC(=O)N[C@@H]1CC[C@H](C(=O)N(C)c2ccc(-c3nc4ccccc4o3)cc2)C1,-0.34 °C
18,Cc1csc(S(=O)(=O)N(CC(C)C)c2cc3c(cc2OCc2ccc(C(=O)O)cc2)CCC3)n1,-0.64 °C
